Pf Dd2 growth – Plasmodium falciparum Dd2 growth inhibition; P. falciparum Dd2 growth, SYBR Green, 72 h; AID 1347417; actives 4.3% (n = 120,000); Potency, µM (doses to about 28.9 µM), without a hit: at the top dose activity, negative = inhibition, hits mostly inhibitors; active = well fitted inhibition curve with a large enough effect;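 note: plate controls were DMSO vehicle for no effect and reference drug for full effect; nearly all actives have a fitted effect of over 65% in size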
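Readout: SYBR Green fluorescence, 485 nm excitation, 535 nm emission, after ~16 h lysis at 37C. Before that, Dd2-infected red cells (2.5% hematocrit) grew 72 h with compound, 29 uM top final concentration.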
Starred values were filed as active, the others as inactive; [ ] = remark or other dose. The full list was thinned out, with hits kept by preference. Potency is the fitted concentration of half-maximal effect.

What do the screens show for `CC(=O)Nc1ccc(NC(=O)c2cc3sc(C)c(CN4CCCCC4)c3[nH]2)cc1`?
Pf Dd2 growth: 2.2µM*

How did Cc1ccc(CN2CCc3oc(C)c(C(=O)NCCN4CCCCC4)c3C2)cc1 do in these assays?
Pf Dd2 growth: 1.4µM*

What do the screens show for `CCc1nc2c(NC(=O)NCc3ccc(OC)cc3)cccn2n1`?
Pf Dd2 growth: inactive

How did CCCC1(CO)CCCN(Cc2cn3ccc(C)cc3n2)C1 (stereo not drawn) do in these assays?
Pf Dd2 growth: 10µM*

What do the screens show for `O=C(CCc1nc2ccccc2s1)N1CCC(c2noc(-c3ccccc3)n2)C1` (stereo not drawn)?
Pf Dd2 growth: -7%[5.79 µM]

What do the screens show for `O=C(N[C@@H]1CN(C(=O)Nc2ccc(OC(F)(F)F)cc2)CCC[C@H]1O)c1ccc(OCCN2CCOCC2)cc1`?
Pf Dd2 growth: inactive

What do the screens show for `CCOC(=O)c1c(-c2ccccc2)csc1NC(=O)c1cc(-c2cccc(Cl)c2)on1`?
Pf Dd2 growth: 9%

Results for CNC(=O)c1c(NC(=O)/C=C/c2ccccc2Cl)sc2c1CCC2 ?
Pf Dd2 growth: -17%

What do the screens show for `COc1cccc(CN2CCOC3(CCN([S+](=O)([O-])c4ccccc4)CC3)C2=O)c1`?
Pf Dd2 growth: -13%[44.1 µM]

Results for O=C(Nc1ccccc1Cl)N1CCSc2ccccc21 ?
Pf Dd2 growth: 15%

Results for COc1ccc(-c2[nH]nc3ncc(-c4cncnc4)nc23)cc1F ?
Pf Dd2 growth: inactive

Results for Cc1ccc(C(=O)Nc2nc3ccc(S(=O)(=O)N4CCCC4)cc3s2)cc1 ?
Pf Dd2 growth: 5%

What do the screens show for `CC(C(=O)Nc1ccc(F)c(Cl)c1)N1Cc2ccccc2C1=O` (stereo not drawn)?
Pf Dd2 growth: inactive

Results for CC(C)NC(=O)NC[C@H]1C[C@@H]2CCN1C[C@@H]2CN1CCOCC1 ?
Pf Dd2 growth: 29%[44.1 µM]

How did Cc1ccc(OCC(=O)N2CCC(Cc3nc(-c4ccc(F)cc4)no3)CC2)cc1 do in these assays?
Pf Dd2 growth: -12%

How did CCN1c2cc(C(=O)NCc3ccc(C)c(C)c3)ccc2C(=O)N2CCCCCC21 (stereo not drawn) do in these assays?
Pf Dd2 growth: -3%

Results for Cc1nn(C)c(C)c1C(C)NC(=O)CCc1ccc2c(c1)CN(C(=O)NC(C)C)CCO2 (stereo not drawn) ?
Pf Dd2 growth: inactive

How did CCOc1ccc(C(=O)N2CCCN(c3cc(-c4ccc(F)cc4)[nH]n3)CC2)cc1 do in these assays?
Pf Dd2 growth: -15%

Results for CCOC(=O)c1cc2c(=O)n3ccccc3nc2n(CC(C)C)c1=NC(=O)C(C)Oc1ccccc1 (stereo not drawn) ?
Pf Dd2 growth: inactive

What do the screens show for `Cn1cc(C(=O)NCC2CN(C(=O)Cc3cccc(Oc4ccccc4)c3)CC23CN(c2ccccc2)C3)cn1` (stereo not drawn)?
Pf Dd2 growth: -21%

Results for COc1ccc(OC)c(NC(=O)c2cc(-c3ccc[nH]3)n[nH]2)c1 ?
Pf Dd2 growth: -19%

How did O=C(c1ccccc1)N1CCC2(CC1)CC(N(Cc1ccccc1)C1CC1)CCO2 (stereo not drawn) do in these assays?
Pf Dd2 growth: inactive

Results for Cc1cccc(OCC(=O)Nc2nnc(S(=O)(=O)N3CCCCCC3)s2)c1 ?
Pf Dd2 growth: -18%

How did CC(C)(C)OC(=O)N1CCC(c2c(C(=O)Nc3ccc4c(c3)OCCO4)cnn2-c2ccc(F)cc2)CC1 do in these assays?
Pf Dd2 growth: 7.9µM*

What do the screens show for `CC(C)(C)C(=O)Cn1c(=O)n(-c2ccccc2)c(=O)c2c3c(sc21)CCC3`?
Pf Dd2 growth: 0%

What do the screens show for `CNC(=O)c1c(NC(=O)Cc2coc3ccc(OC)cc23)sc2c1CCCC2`?
Pf Dd2 growth: -19%

What do the screens show for `Cc1cn2c(=O)c(S(=O)(=O)NCc3ccc(F)cc3)c(C)nc2s1`?
Pf Dd2 growth: 6%

What do the screens show for `CCOC(=O)c1cnc2cc(C(F)(F)F)ccc2c1Nc1cc(C)ccc1OC`?
Pf Dd2 growth: 9%

How did O=S(=O)(c1ccccc1)c1nnn2c1nc(NC1CC1)c1ccccc12 do in these assays?
Pf Dd2 growth: -9%

What do the screens show for `CC(=O)N1CCN(Cc2nc3c(n2Cc2ccccc2)C(=O)N(Cc2ccccc2C#N)CCN3)CC1`?
Pf Dd2 growth: inactive

How did O=C(CSc1nc2c([nH]c3ccccc32)c(=O)n1-c1ccc(Cl)cc1)NC1CCCCC1 do in these assays?
Pf Dd2 growth: 13µM*

Results for CCCCC(=O)Nc1cccc(-c2nc3ccccc3s2)c1 ?
Pf Dd2 growth: 2%

How did COc1ccc(Nc2nnc(-c3ccc(C)c(S(=O)(=O)NCc4nc5ccccc5[nH]4)c3)c3ccccc23)cc1 do in these assays?
Pf Dd2 growth: 75%

How did Cn1c(Oc2cccc(Cl)c2)nc2c1c(=O)n(Cc1ccccc1Cl)c(=O)n2C do in these assays?
Pf Dd2 growth: 15%

How did C[S+](=O)([O-])c1ccc(-c2nc(C(=O)NCc3ccc(F)cc3)n3ccncc23)cc1 do in these assays?
Pf Dd2 growth: 11µM*

How did O=C(Nc1ccc(C(F)(F)F)cc1)c1cc(S(=O)(=O)NC2CCCCC2)ccc1F do in these assays?
Pf Dd2 growth: 7.1µM*

Results for COc1ccc(C(=O)NC2CCN(c3cc(-c4ccccc4)[nH]n3)C2)c(C)c1 (stereo not drawn) ?
Pf Dd2 growth: inactive

What do the screens show for `CC(C)S(=O)(=O)c1ncc(CN(C)Cc2cnn(C)c2)n1CCc1ccccc1`?
Pf Dd2 growth: -21%

What do the screens show for `COc1cccc(N2C(=O)NC(=NC3CCCCC3)C23CCCN(CC2CCCCC2)C3)c1` (stereo not drawn)?
Pf Dd2 growth: 13µM*

How did C=CCNC(=O)CCc1c(C)nn(-c2ccc(F)cc2)c1Oc1ccccc1 do in these assays?
Pf Dd2 growth: 7.9µM*

What do the screens show for `CCOC(=O)c1c(NC(=O)c2cc(Cl)ccc2Cl)sc2c1CCCC2`?
Pf Dd2 growth: inactive

Results for COc1ccc(-c2noc([C@@H]3CCCN3C(=O)c3cc(C)cc(C)c3)n2)cc1OC ?
Pf Dd2 growth: inactive

Results for Cc1ccc(S(=O)(=O)N(C)C(C)c2cccs2)cc1 (stereo not drawn) ?
Pf Dd2 growth: inactive

Results for NC(=O)[C@H](CC1CCCCC1)NC(=O)[C@@H]1C[C@@H](NC(=O)Nc2cccc(F)c2)CCN1C(=O)[C@H]1CCCN1 ?
Pf Dd2 growth: -18%

Results for COc1ccc(C)cc1NC(=O)CC[C@H]1NC(=O)c2ccccc2NC1=O ?
Pf Dd2 growth: -18%

What do the screens show for `CCN1c2cc(C(=O)Nc3cccc(OC)c3)ccc2C(=O)N2CCCCCC21` (stereo not drawn)?
Pf Dd2 growth: inactive

How did OCC1CCCCN1CCNc1nccc(-c2cccnc2)n1 (stereo not drawn) do in these assays?
Pf Dd2 growth: -30%

Results for CCc1ccc(C2CC(C(=O)NC(C)c3ccccc3)CN(C(=O)c3ccoc3)C2)cc1 (stereo not drawn) ?
Pf Dd2 growth: inactive

Results for COc1ccc2[nH]c3c(c2c1)CCNC31CCN(S(=O)(=O)c2cn(C)cn2)CC1 ?
Pf Dd2 growth: -8%

Results for Clc1ccc(N2CCN(c3ncnc4c3cnn4-c3ccccc3)CC2)cc1Cl ?
Pf Dd2 growth: 53%

Results for Cc1ccc(C(=O)N2CCCC(c3nn(-c4ccc(Cl)cc4)c(=O)[nH]3)C2)cc1 (stereo not drawn) ?
Pf Dd2 growth: -23%

Results for CNC(=O)c1noc([C@@H]2CC(F)(F)CN2C(=O)c2cccn2C)n1 ?
Pf Dd2 growth: 27%

What do the screens show for `CC[C@H]1CN(S(=O)(=O)c2ccccc2)CC[C@H]1CC(=O)N1CCOCC1`?
Pf Dd2 growth: inactive

Results for Cc1ccc(C(=O)NCC(=O)N2CCCCCCNC(=O)CC2c2ccccc2)s1 (stereo not drawn) ?
Pf Dd2 growth: 12%

How did CCn1cc(CN(C)C2CCc3nn(CC4CC4)c(=O)n3CC2)c(C)n1 (stereo not drawn) do in these assays?
Pf Dd2 growth: 2%

What do the screens show for `CCC(C)NC(=O)CCSc1nc(-c2ccc(OC)cc2)cc(C(F)(F)F)n1` (stereo not drawn)?
Pf Dd2 growth: 11µM*
